Assay results taken from publication PMC5540273 (PLoS ONE, 2017).

Experiments:
Details in all cases: concentration: 1 μM, replicates: in singlicate; n = 1
TAOK1 = test system: TAOK1
TAOK2 = test system: TAOK2
TAOK3 = test system: TAOK3
TBK1 = test system: TBK1
TEC = test system: TEC
TESK1 = test system: TESK1
TGFBR1 = test system: TGFBR1
TGFBR2 = test system: TGFBR2
TIE1 = test system: TIE1
TIE2 = test system: T1, TIE2
T1 construct: gene TEK
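Further: KINOMEscan kinase panel screen.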

Compound	%Inh (TAOK1) [%]	%Inh (TAOK2) [%]	%Inh (TAOK3) [%]	%Inh (TBK1) [%]	%Inh (TEC) [%]	%Inh (TESK1) [%]	%Inh (TGFBR1) [%]	%Inh (TGFBR2) [%]	%Inh (TIE1) [%]	%Inh (TIE2) [%]
CNc1cc(-c2ccc3c(N)n[nH]c3c2)nc(N)n1 [GSK2224810]	56	0	9	9	15	0	36	47	0	0
Nc1ncnc2occ(-c3ccc4c(c3)CCN4C(=O)Cc3cc(F)ccc3F)c12 [GSK2645446]	0	6	0	10	0	0	0	0	45	0
CCc1ccc(-c2ccc3c(c2)-c2n[nH]cc2S(=O)(=O)N3C)cc1	0	27	0	0	0	15	0	0	0	20
CC(=O)c1cccc(NC(=O)NC2CCN(c3ccnc(Nc4ccc(F)cc4)n3)C2)c1 (stereo not shown) [GSK1379710]	2	0	11	18	4	20	38	0	0	0
Cc1ccccc1Cn1ccn2c(=O)cc(N3CCOCC3)nc12 [GSK2269905]	0	0	0	0	16	15	0	0	0	0
COc1ccc(-c2coc3ccc(-c4nnc(C)o4)cc23)cc1	0	0	0	30	0	8	3	43	0	40
Fc1ccc(-c2nc[nH]c2-c2ccncc2)cc1 [SB-217360]	0	40	7	48	0	0	37	53	0	3
COc1ccc2cc(-c3nc(-c4ccccc4C(C)C)[nH]c3-c3ccncc3)ccc2c1 [SB-660566]	0	0	0	0	17	32	80	42	69	97
CN1c2ccc(-c3ccc(C(N)=O)cc3)cc2-c2[nH]ncc2S1(=O)=O	0	28	0	0	0	19	13	11	0	0
Cc1cnc(N)c(/C=C/c2cncc(C(=O)NCCc3ccc(Cl)cc3Cl)c2)c1.Cl [GSK190937]	11	0	25	12	18	1	0	0	20	0
Cc1ccc(NC(=O)Nc2ccccc2)cc1-c1ccc(C(=O)Nc2ccncc2)cc1 [GSK1398471]	0	0	0	17	0	2	0	0	0	0
CS(=O)(=O)CCNCc1nc(-c2ccc3ncnc(Nc4ccc5c(cnn5Cc5ccccc5)c4)c3c2)cs1.Cl.Cl [GW569716]	0	0	0	0	0	21	27	0	0	0
O=C(Nc1n[nH]c2cc(-c3ccsc3)ccc12)C1CC1 [SB-732932]	64	8	26	9	32	9	0	0	11	11
Cc1c(Cn2c(C)c(C)n3c(=O)cc(N4CCOCC4)nc23)cccc1C(F)(F)F [GSK2328680]	0	0	0	9	5	22	9	0	54	0
O=C1NC(=O)C(c2ccc(Cl)cc2)=C1Nc1cccc(Cl)c1 [SB-317651]	15	2	15	15	0	22	0	8	0	6
COc1ccc(CSc2nnc(-c3ccc4nccn4c3)o2)cc1C(F)(F)F	22	13	0	10	21	12	14	12	22	0
COc1cc2ncnc(Nc3cccc(Br)c3)c2cc1OC.Cl [GI230329]	0	0	0	7	0	31	1	0	0	0

Compound	%Inh (TAOK1) [%]	%Inh (TAOK2) [%]	%Inh (TAOK3) [%]	%Inh (TBK1) [%]	%Inh (TEC) [%]	%Inh (TESK1) [%]	%Inh (TGFBR1) [%]	%Inh (TGFBR2) [%]	%Inh (TIE1) [%]	%Inh (TIE2) [%]
CNc1nc(-c2ccc3c(N)n[nH]c3c2)cc(N2C[C@@H](C(=O)NC3CCCCC3)OC[C@H]2C)n1 [GSK2375584]	0	1	0	28	12	11	20	0	2	0
COc1cccc(C2=C(Nc3cc(Cl)c(O)c(Cl)c3)C(=O)NC2=O)c1 [SB-390767]	69	0	29	0	1	0	0	30	0	0
CNCc1ccc2nc(NC(=O)c3ccc(C(C)(C)C)cc3)cn2c1	100	22	93.2	0	2	0	3	2	6	4
Cn1cnc2c(N)ncnc21 [SKF-97623]	0	0	0	0	0	0	9	2	0	0
CS(=O)(=O)Cc1ccc(Nc2nccc(-c3c(-c4cccc(NC(=O)C5CCCCC5)c4)nn4ncccc34)n2)cc1 [GSK350559]	11	0	0	29	29	10	0	0	3	0
COc1cccc(CNC(=O)NC2CCN(c3ccnc(Nc4ccc(F)cc4)n3)C2)c1 (stereo not shown) [GSK1379723]	0	0	0	0	7	100	21	0	24	0
NS(=O)(=O)c1cccc(N/C=C2\C(=O)Nc3ccc(S(=O)(=O)Cc4c(Cl)cccc4Cl)cc32)c1 [GSK398099]	0	2	10	37	6	9	0	0	0	0
Cl.Cl.Cl.N#Cc1ccc(CCNc2nccc(-c3cccc(CN4CCNCC4)c3)n2)cc1 [GSK2137462]	0	2	0	19	0	11	0	0	2	0
Cc1cccc2c(-c3ccncn3)c(-c3ccc(F)cc3)nn12 [GW515532]	0	0	0	0	0	17	0	23	14	0
COc1nccc(-c2c(-c3ccc(F)cc3)ncn2CCCN2CCOCC2)n1 [SB-282852]	0	0	0	19	0	8	20	0	0	33
COc1ccc(CSc2nnc(-c3ccc4c(c3)CCO4)o2)cc1	0	0	0	11	0	0	0	0	0	0
COc1ccc(Nc2nccc(N3CCC(NC(=O)c4cc5ccccc5s4)C3)n2)cc1 (stereo not shown) [GSK1379738]	0	0	0	22	12	30	17	0	0	0
COC(=O)c1cccc(NC(=O)NC2CCN(c3ccnc(Nc4ccc(OC)cc4)n3)C2)c1 (stereo not shown) [GSK1379746]	0	0	0	0	14	13	41	0	0	0
CS(=O)(=O)CCNCc1nc(-c2ccc3ncnc(Nc4ccc(OCc5ccccc5)c(Cl)c4)c3c2)cs1.Cl [GW582764]	0	0	0	0	0	19	58	0	0	0
COc1ccc(Nc2nccc(-c3ccc(NC(=O)c4cc5cc(F)ccc5[nH]4)cc3)n2)cc1 [GSK1229496]	0	0	0	11	0	7	9	0	0	0
Cc1ccc(NC(=O)c2ccc(Cl)cc2)cc1-c1ccc(C(=O)Nc2ccncc2)cc1 [GSK1398467]	0	0	0	7	12	14	1	0	0	0
CC[C@@H]1CO[C@H](C(=O)Nc2ccccc2)CN1c1cc(-c2ccc3c(N)n[nH]c3c2)nc(NC)n1 [GSK2376236]	0	1	0	31	0	0	9	0	4	0
